According to PubChem BioAssay (NCATS):
Results filed as inconclusive are left out. Activity calls are given as the source filed them. The call rests on the fitted dose curve; in most records, active means well fitted cell-killing curve with a large enough effect; inconclusive means small, poorly fitted or top-dose-only effect, or effect the other way; inactive means flat fitted curve, though single readings scatter.

What was measured:
Experiment in all cases: Primary qHTS to identify gynecologic anti-cancer compounds using libraries of approved drugs and bioactive compounds (AID 1345084); further: nearly all actives have a fitted effect of over 55% in size
Conditions in all cases: Gynecologic cancer cell panel viability, ATPlite luminescence, 48 h; series mostly up to 57.5 µM
OV90 = system: OV90
How it was run: (§1)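 48 h compound exposure at 37 C, 5% CO2; five-point qHTS. ATPlite luminescence readout of cell ATP.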

PA-1 = system: PA-1
How it was run: as §1

SKOV3 = system: SKOV3
How it was run: as §1

Tov-21-G = system: Tov-21-G
How it was run: as §1

Tov112D = system: Tov112D
How it was run: as §1
On the % scale 0 is the no-effect control and ±100 the full control effect.

COc1ccccc1CN[C@H]1CCCN[C@H]1c1ccccc1
inactive: Potency (OV90) | Potency (PA-1) | Potency (SKOV3) | Potency (Tov-21-G) | Potency (Tov112D)

CCC1OC(=O)C(C)CC(C)C(=O)/C(C)=C/C(C)C(=O)/C=C/C1(C)O (stereo not given)
inactive: Potency (OV90) | Potency (PA-1) | Potency (SKOV3) | Potency (Tov-21-G) | Potency (Tov112D)

O=C(OCc1ccccc1O[C@@H]1O[C@H](CO)[C@@H](O)[C@H](O)[C@H]1O)C1(O)C=CCCC1O (stereo not given in full)
inactive: Potency (OV90) | Potency (PA-1) | Potency (SKOV3) | Potency (Tov-21-G) | Potency (Tov112D)

C=C(C)C1CCC2(C(=O)OC3OC(COC4OC(CO)C(O)C(O)C4O)C(OC4OC(C)C(O)C(O)C4O)C(O)C3O)CCC3(C(=O)O)C(CCC4C5(C)CCC(=O)C(C)(C)C5CCC43C)C12 (stereo not given)
inactive: activity change, negative = cytotoxicity (OV90) -0.071% [at 11.6 µM] | activity change, negative = cytotoxicity (PA-1) 8.9% [at 11.6 µM] | activity change, negative = cytotoxicity (SKOV3) -6.38% [at 11.6 µM] | activity change, negative = cytotoxicity (Tov-21-G) 0.715% [at 11.6 µM] | activity change, negative = cytotoxicity (Tov112D) -0.367% [at 11.6 µM]

CC(=O)O[C@@]1(C)[C@@H]2CC(=C(C)C)C(=O)C[C@@]2(C)CC[C@H]1OC(=O)C1(C)OC1C (stereo not given in full)
inactive: Potency (OV90) | Potency (PA-1) | Potency (SKOV3) | Potency (Tov-21-G) | Potency (Tov112D)

COc1cccc(C(=O)NCCNc2nc3cc(C)cc(C)c3cc2C#N)c1
inactive: Potency (OV90) | Potency (PA-1) | Potency (SKOV3) | Potency (Tov-21-G) | Potency (Tov112D)

CCOC(=O)C1=C(N)Oc2ccc(Cl)cc2C1C(C#N)C(=O)OCC (stereo not given)
inactive: Potency (OV90) | Potency (PA-1) | Potency (SKOV3) | Potency (Tov-21-G) | Potency (Tov112D)

C=CC1(C)CC2CCC3C(C)(C(=O)O)CCCC3(C)C2=CC1=O (stereo not given)
inactive: Potency (OV90) | Potency (PA-1) | Potency (SKOV3) | Potency (Tov-21-G) | Potency (Tov112D)

C=CC(C)(CC/C=C(\C)C(=O)OC[C@H]1O[C@@H](OC(C)(C=C)CC/C=C(\C)C(=O)O[C@H]2[C@H](O)[C@@H](O)[C@H](OC(C)(C=C)CC/C=C(\C)C(=O)O)O[C@@H]2CO)[C@H](O)[C@@H](O)[C@@H]1O)O[C@@H]1O[C@H](CO)[C@@H](O)[C@H](O)[C@H]1O (stereo not given in full)
inactive: activity change, negative = cytotoxicity (OV90) 2.45% [at 11.6 µM] | activity change, negative = cytotoxicity (PA-1) 1.36% [at 11.6 µM] | activity change, negative = cytotoxicity (SKOV3) 0.327% [at 11.6 µM] | activity change, negative = cytotoxicity (Tov-21-G) -2.47% [at 11.6 µM] | activity change, negative = cytotoxicity (Tov112D) 8.98% [at 11.6 µM]

C[C@@H]1CC[C@]2(C(=O)O[C@@H]3O[C@H](CO[C@@H]4O[C@H](CO)[C@@H](O[C@@H]5O[C@@H](C)[C@H](O)[C@@H](O)[C@H]5O)[C@H](O)[C@H]4O)[C@@H](O)[C@H](O)[C@H]3O)CC[C@]3(C)C(=CCC4[C@@]5(C)C[C@@H](O)[C@H](O)[C@@](C)(CO)C5CC[C@]43C)C2[C@H]1C (stereo not given in full)
inactive: activity change, negative = cytotoxicity (OV90) -1.43% [at 11.6 µM] | activity change, negative = cytotoxicity (PA-1) 6.43% [at 11.6 µM] | activity change, negative = cytotoxicity (SKOV3) 21.1% [at 11.6 µM] | activity change, negative = cytotoxicity (Tov-21-G) 3.06% [at 11.6 µM] | activity change, negative = cytotoxicity (Tov112D) 3.29% [at 11.6 µM]

Cc1onc(-c2c(Cl)cccc2Cl)c1CC(=O)NCc1ccc(OCC(F)(F)F)nc1
inactive: Potency (OV90) | Potency (PA-1) | Potency (SKOV3) | Potency (Tov-21-G) | Potency (Tov112D)

CC1(C)CC[C@]2(C(=O)O[C@@H]3O[C@H](CO)[C@@H](O)[C@H](O)[C@H]3O)CC[C@]3(C)C(=CCC4[C@@]5(C)CC[C@H](O[C@H]6O[C@H](CO)[C@@H](O)[C@H](O[C@@H]7O[C@H](CO)[C@@H](O)[C@H](O)[C@H]7O)[C@H]6O)C(C)(C)C5CC[C@]43C)[C@@H]2C1 (stereo not given in full)
inactive: activity change, negative = cytotoxicity (OV90) -0.2% [at 11.6 µM] | activity change, negative = cytotoxicity (PA-1) 3.09% [at 11.6 µM] | activity change, negative = cytotoxicity (SKOV3) -4.14% [at 11.6 µM] | activity change, negative = cytotoxicity (Tov-21-G) -3.87% [at 11.6 µM] | activity change, negative = cytotoxicity (Tov112D) -5.45% [at 11.6 µM]

CCC[C@H](N[C@@H](C)C(=O)N1[C@H](C(=O)O)C[C@@H]2CCCC[C@@H]21)C(=O)O
inactive: Potency (OV90) | Potency (PA-1) | Potency (SKOV3) | Potency (Tov-21-G) | Potency (Tov112D)

COC1CC(O[C@H]2CC[C@@]3(C)C(=CC[C@]4(O)C3[C@H](O)[C@@H](O)[C@]3(C)[C@@H]([C@H](C)O)CC[C@@]34O)C2)OC(C)C1OC1CC(OC)C(OC2CC(OC)C(OC3OC(C)C(OC4OC(CO)C(O)C(O)C4O)C(OC)C3O)C(C)O2)C(C)O1 (stereo not given in full)
inactive: activity change, negative = cytotoxicity (OV90) -7.88% [at 11.6 µM] | activity change, negative = cytotoxicity (PA-1) -4.49% [at 11.6 µM] | activity change, negative = cytotoxicity (SKOV3) 1.02% [at 11.6 µM] | activity change, negative = cytotoxicity (Tov-21-G) -0.0649% [at 11.6 µM] | activity change, negative = cytotoxicity (Tov112D) 1.61% [at 11.6 µM]

C=C1CCC(OC(C)=O)C2(C)CC3OC(=O)C(C)=C3CC12 (stereo not given)
inactive: Potency (OV90) | Potency (PA-1) | Potency (SKOV3) | Potency (Tov-21-G) | Potency (Tov112D)

CC(C)=C1CC2[C@](C)(CC[C@@H](OC(=O)C3(C)OC3C)[C@@]2(C)O)CC1=O (stereo not given in full)
inactive: Potency (OV90) | Potency (PA-1) | Potency (SKOV3) | Potency (Tov-21-G) | Potency (Tov112D)

CC1CC(=O)[C@]2(O)C(C(=O)OCCc3ccc(O)c(O)c3)=CO[C@@H](O[C@@H]3O[C@H](CO)[C@@H](O)[C@H](O)[C@H]3O)[C@H]12 (stereo not given in full)
inactive: Potency (OV90) | Potency (PA-1) | Potency (SKOV3) | Potency (Tov-21-G) | Potency (Tov112D)
